This is an account of results in PubChem BioAssay (NCI).

This is part of a sample that, as a whole, favours compounds with a hit. Of some 83,000 tested, about 20% had one in any assay.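 96-well plates, one dose, 48 hours. Percent growth reported; active if below 10.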 A number with no mark means an inactive call. Activity calls are given as the source filed them.

Test systems include HCT-15 colon; HT29 colon; SNB-75 CNS; SNB-19 CNS; U251 CNS; PC-3 prostate; SK-MEL-5 melanoma; UACC-62 melanoma; SK-MEL-28 melanoma; SK-MEL-2 melanoma; EKVX NSCLC; SN12C renal; UO-31 renal; TK-10 renal; ACHN renal; CAKI-1 renal; A498 renal; CCRF-CEM leukemia; MOLT-4 leukemia; LOX IMVI melanoma.
Common to all, as to assay: NCI-60 one-dose screen, 48 h (100 = growth as untreated, 0 = no growth, -100 = all killed)
Holding throughout (conditions): 10 µM unless noted

With `C#CCOc1cccc(Nc2ncnc3c(NC(=O)CCl)cccc23)c1`, the growth in the experiment with HCT-15 colon was -37.9% (active); in the experiment with HT29 colon, -77.1% (active); with SNB-75 CNS, 74.8%; in the experiment on SNB-19 CNS, 20.1%; in the experiment on U251 CNS, -69.2% (active); in the experiment on PC-3 prostate it was 2.88% (active). In addition, the growth in the experiment on SK-MEL-5 melanoma was -89.2% (active); in the experiment with UACC-62 melanoma it was 21.8%; in the experiment on SK-MEL-28 melanoma it was 75%; in the experiment on SK-MEL-2 melanoma it was 36.5%; in the experiment on EKVX NSCLC, -19.8% (active); with SN12C renal, 6.82% (active). Further, the growth in the experiment on UO-31 renal is 35.4%; in the experiment on TK-10 renal, 63.7%; in the experiment on ACHN renal it was -72.4% (active); in the experiment with CAKI-1 renal it was 54.9%; in the experiment on A498 renal it was 101%; in the experiment with CCRF-CEM leukemia, -57.5% (active). Besides, the growth in the experiment with MOLT-4 leukemia was -12.7% (active).

Turning to `Cc1ccc(C2=Nc3c(N)nc(N)nc3NC(c3cccc(Nc4ccnc5cc(C(F)(F)F)ccc45)c3)C2)cc1` (stereo not drawn), the growth in the experiment with HCT-15 colon is 15.2%; in the experiment on HT29 colon, 1.9% (active); with SNB-75 CNS it was 7.55% (active); with SNB-19 CNS, 34.4%; with U251 CNS it was 12.8%; in the experiment with PC-3 prostate, 16.5%. Moreover, the growth in the experiment with SK-MEL-5 melanoma was 17.6%; in the experiment on UACC-62 melanoma, 40.8%; in the experiment on LOX IMVI melanoma, -2.42% (active); with SK-MEL-28 melanoma, 66.8%; in the experiment with SK-MEL-2 melanoma it was -8.24% (active); in the experiment with EKVX NSCLC, 38.1%. Besides, the growth with SN12C renal was 39.2%; with UO-31 renal it was 39.6%; in the experiment on TK-10 renal, 66%; in the experiment on ACHN renal it was 39.1%; in the experiment on CAKI-1 renal, 29%; in the experiment with A498 renal, 58.4%. Also, the growth in the experiment on CCRF-CEM leukemia was 3.36% (active); with MOLT-4 leukemia it was 1.92% (active).

As to `COc1ccc(-c2nc(SCCC(C)C)nc(N/N=C(/C)c3ccc(N)cc3)c2C#N)cc1`, the growth in the experiment with HCT-15 colon is 97.6%; with HT29 colon, 104%; in the experiment with SNB-75 CNS it was 81.4%; with SNB-19 CNS, 81.6%; in the experiment with U251 CNS, 90.3%; with PC-3 prostate, 96.5%. Further, the growth was 99.5% in the experiment on SK-MEL-5 melanoma; 87.5% in the experiment with UACC-62 melanoma; 121% with SK-MEL-28 melanoma; 109% with SK-MEL-2 melanoma; 93.4% with EKVX NSCLC; 75.1% with SN12C renal. Besides, the growth was 69.3% in the experiment with UO-31 renal; 104% in the experiment on TK-10 renal; 92.9% in the experiment on ACHN renal; 81.8% in the experiment with CAKI-1 renal; 90.9% with A498 renal; 95.8% in the experiment with CCRF-CEM leukemia. In addition, the growth with MOLT-4 leukemia was 95.4%.

Take `CCN(CC)CCCC(Nc1c2ccc(Cl)cc2nc2ccc(OC)cc12)c1ccncc1` (stereo not drawn): the growth in the experiment with HCT-15 colon is 54.8%; in the experiment with HT29 colon, 43.7%; with SNB-75 CNS, 87%; in the experiment on SNB-19 CNS, 81%; in the experiment on U251 CNS it was 79.3%; in the experiment with PC-3 prostate, 66.6%. The growth is 103% with UACC-62 melanoma; 63% in the experiment with LOX IMVI melanoma; 85.6% with SK-MEL-28 melanoma; 108% in the experiment on SK-MEL-2 melanoma; 87% in the experiment on EKVX NSCLC; 63.5% in the experiment with SN12C renal. Besides, the growth in the experiment on UO-31 renal was 54.3%; with TK-10 renal, 81.8%; in the experiment on ACHN renal it was 57%; in the experiment with CAKI-1 renal it was 90.2%; with A498 renal, 81.8%; in the experiment with CCRF-CEM leukemia, 59.8%. Also, the growth in the experiment on MOLT-4 leukemia was 18.3%.

`CCOc1ccc(N2C(=O)CCSC2=S)cc1`: the growth in the experiment on HCT-15 colon is 101%; in the experiment with HT29 colon, 106%; in the experiment with SNB-75 CNS it was 90.5%; in the experiment on SNB-19 CNS, 94.7%; in the experiment on U251 CNS it was 102%; in the experiment on PC-3 prostate, 93.3%. The growth is 98.9% in the experiment with SK-MEL-5 melanoma; 91.9% in the experiment with UACC-62 melanoma; 108% with SK-MEL-28 melanoma; 102% with SK-MEL-2 melanoma; 95.5% with EKVX NSCLC; 101% in the experiment with SN12C renal. In addition, the growth in the experiment with UO-31 renal was 85.5%; with TK-10 renal, 96.3%; with ACHN renal, 101%; in the experiment on CAKI-1 renal it was 96.4%; in the experiment with A498 renal, 102%; in the experiment on CCRF-CEM leukemia, 108%. Further, in the experiment on MOLT-4 leukemia, the growth was 104%.

As for `CCN(CC)c1ccc(/C=N/NC(=O)c2ccccc2Nc2ccnc(C(F)(F)F)c2)c(O)c1`, the growth in the experiment on HCT-15 colon is 32.6%; with HT29 colon, 37.7%; in the experiment on SNB-75 CNS, 43.8%; in the experiment with SNB-19 CNS it was 20.1%; in the experiment with U251 CNS, 14.8%; in the experiment on PC-3 prostate it was 36%. In addition, the growth is 19.4% in the experiment with UACC-62 melanoma; 5.58% (active) in the experiment on LOX IMVI melanoma; 47.9% in the experiment with SK-MEL-28 melanoma; 94.1% with SK-MEL-2 melanoma; 30.5% in the experiment with EKVX NSCLC; 22.2% with SN12C renal. Besides, the growth is 16% in the experiment on UO-31 renal; 33.3% in the experiment on TK-10 renal; 11.9% with ACHN renal; 56.9% with CAKI-1 renal; 47.8% in the experiment with A498 renal; 14.5% with CCRF-CEM leukemia. Moreover, the growth with MOLT-4 leukemia is 59.6%.

With `Cc1c(N2CCCCC2)[nH]c2ccccc12`, the growth with HCT-15 colon was 131%; with HT29 colon it was 104%; in the experiment with SNB-75 CNS, 117%; in the experiment on SNB-19 CNS, 116%; in the experiment with U251 CNS, 101%; with PC-3 prostate it was 70.5%. Further, the growth is 110% in the experiment on UACC-62 melanoma; 95.3% with LOX IMVI melanoma; 133% in the experiment with SK-MEL-28 melanoma; 119% in the experiment with SK-MEL-2 melanoma; 117% with EKVX NSCLC; 98.4% in the experiment with SN12C renal. Besides, the growth was 125% in the experiment with UO-31 renal; 121% in the experiment with TK-10 renal; 115% in the experiment on ACHN renal; 101% in the experiment with CAKI-1 renal; 123% in the experiment with A498 renal; 55.1% with CCRF-CEM leukemia. Besides, the growth in the experiment with MOLT-4 leukemia was 110%.

Turning to `CO[C@]12C=C/C(=C(/C(=O)OCc3cccnc3)C(=O)CCCCCCCC[C@]3(OC)C=C/C(=C(/C(=O)OCc4cccnc4)C(=O)CCCCCCCC1)O3)O2`, the growth in the experiment on HCT-15 colon is -78.5% (active); with HT29 colon it was -32.3% (active); in the experiment on SNB-75 CNS, -79.6% (active); in the experiment with SNB-19 CNS, -90.5% (active); with U251 CNS, -64.2% (active); in the experiment on PC-3 prostate, -51.6% (active). Further, the growth in the experiment with UACC-62 melanoma is -82.5% (active); with LOX IMVI melanoma, -82.3% (active); in the experiment on SK-MEL-28 melanoma, -86.3% (active); in the experiment on SK-MEL-2 melanoma, -44.8% (active); with EKVX NSCLC, -53.8% (active); with SN12C renal, -46.1% (active). Further, the growth in the experiment on UO-31 renal is -40.7% (active); in the experiment with TK-10 renal, -13.8% (active); with ACHN renal it was -73.6% (active); in the experiment on CAKI-1 renal it was -29.7% (active); in the experiment on A498 renal, -88.4% (active); with CCRF-CEM leukemia, -23.2% (active). Also, in the experiment with MOLT-4 leukemia, the growth was -13.1% (active).
